# Assay outcomes deposited in PubChem by several laboratories.
# NPR1 activator – GC-A (human) enzyme activation. HEK293 GC-A cells, cGMP TR-FRET, EC30 ANP; 0% at EC30 ANP, 100% saturating ANP. actives 0.14% (n = 370,000). P16066. activation, % at 10 µM; in the data active means activation above about 40%
# Target sequence (P16066 whole entry, looked up): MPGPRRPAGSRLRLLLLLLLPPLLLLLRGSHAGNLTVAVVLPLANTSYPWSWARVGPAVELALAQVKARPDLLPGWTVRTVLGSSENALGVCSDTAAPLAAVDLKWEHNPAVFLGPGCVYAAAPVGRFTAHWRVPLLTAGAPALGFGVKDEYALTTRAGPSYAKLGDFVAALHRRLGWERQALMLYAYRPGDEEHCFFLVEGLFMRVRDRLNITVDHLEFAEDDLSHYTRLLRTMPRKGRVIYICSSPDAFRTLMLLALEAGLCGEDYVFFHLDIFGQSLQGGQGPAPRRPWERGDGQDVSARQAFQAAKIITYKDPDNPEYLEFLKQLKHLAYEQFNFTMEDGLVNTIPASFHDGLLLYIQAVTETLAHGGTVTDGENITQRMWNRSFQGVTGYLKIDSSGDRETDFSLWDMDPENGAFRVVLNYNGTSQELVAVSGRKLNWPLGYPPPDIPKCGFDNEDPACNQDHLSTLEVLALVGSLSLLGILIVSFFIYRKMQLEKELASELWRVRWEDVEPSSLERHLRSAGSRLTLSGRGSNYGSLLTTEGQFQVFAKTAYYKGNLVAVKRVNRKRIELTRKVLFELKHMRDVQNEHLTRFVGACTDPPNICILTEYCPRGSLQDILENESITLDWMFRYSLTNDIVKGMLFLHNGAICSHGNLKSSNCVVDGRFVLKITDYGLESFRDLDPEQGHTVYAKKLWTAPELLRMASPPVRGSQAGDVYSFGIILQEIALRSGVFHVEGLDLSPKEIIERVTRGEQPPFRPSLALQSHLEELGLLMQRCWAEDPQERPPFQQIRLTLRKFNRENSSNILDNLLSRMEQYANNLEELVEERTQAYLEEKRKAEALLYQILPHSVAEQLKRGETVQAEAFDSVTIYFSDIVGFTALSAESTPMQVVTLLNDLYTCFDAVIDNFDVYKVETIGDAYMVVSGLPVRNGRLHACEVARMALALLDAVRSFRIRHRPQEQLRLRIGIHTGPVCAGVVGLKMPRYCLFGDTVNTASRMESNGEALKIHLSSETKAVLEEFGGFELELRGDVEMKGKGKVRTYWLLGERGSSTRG
# V-ATPase pH – alters yeast V-ATPase proton transport; S. cerevisiae, pHLuorin cytosolic pH fluorescence; AID 504577; actives 0.37% (n = 350,000); response, % at 10 µM; in the data active means response mostly above about 7.3%, no sharp cut-off; inactive means mostly below about 5.4%; further: actives read high
# Rce1 inh – inhibitors of yeast Ras-converting enzyme. calls only. actives 0.27% (n = 290,000). yeast membranes, quenched prenylated peptide cleavage fluorescence. Q03530;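 active means fall in fluorescence gain of 50% or more versus controls, with final raw signal at or below 3038400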;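 further: plate controls were neutral control wells for no effect and wells lacking membranes for full effect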
# NSD2 HMT inh – inhibitors of human histone methyltransferase NSD2; O96028; NSD2 peptide methylation, AlphaScreen, 120 min; inhibition, % at 12.5 µM; actives 0.54% (n = 310,000); AID 743445; in the data active means inhibition above about 50%
# Efflux pump inh – blocks antifungal efflux pumps in multiplex yeast assay; S. cerevisiae Candida pump triplex, Nile Red efflux; inhibition, % at 10 µM; AID 485275; actives 0.44% (n = 330,000);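 active means plate passing quality check with inhibition over a set limit, or well fluorescence over plate mean plus 4 SD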;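 further: Nile Red retained in pooled yeast measured as flow cytometry median fluorescence; 0% = buffer negative control and 100% = Enniatin B positive control; higher means more Nile Red kept so more efflux inhibition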
# GC-B act – GC-B (human) receptor activation | P20594 | HEK293-GC-B cells, CNP EC30, cGMP TR-FRET; 0% at EC30 CNP, 100% saturating CNP | activation, % at 10 µM | actives 0.11% (n = 370,000);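 active means activation at 10 µM reaching about 35% in either raw or pattern-adjusted values, limit read from the data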
# Yeast cmpd fluor – flagged as fluorescent in efflux inhibitor counter-screen; shares compounds with Efflux pump inh; S. cerevisiae AD/pABC3, compound fluorescence, flow cytometry; fluorescence ratio to DMSO, % at 10 µM; actives 4% (n = 1,700); AID 588517;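 active means fluorescence ratio to DMSO above its plate's cutoff, the plate mean ratio plus 5 SD, cut at about 210% in these data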;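 further: unstained yeast with no Nile Red so the signal is compound autofluorescence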
# CaMdr1 efflux inh – blocks the Candida albicans Mdr1 efflux pump in yeast; S. cerevisiae AD/CaMDR1, Nile Red efflux, flow cytometry; shares compounds with Efflux pump inh; inhibition, % at 10 µM; AID 588518; actives 1% (n = 1,700); in the data active means inhibition above about 26%;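 further: 0% = DMSO vehicle and 100% = reference inhibitor; higher means more Nile Red retained so more efflux inhibition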
# Cdr2 pump inh – blocks the Candida albicans Cdr2 efflux pump in yeast. shares compounds with Efflux pump inh. S. cerevisiae AD/CaCDR2, Nile Red retention, flow cytometry. Nile Red retention ratio vs DMSO, % at 10 µM. actives 4% (n = 1,700); in the data active means Nile Red retention ratio vs DMSO above about 190%;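 further: higher ratio means more blocking of Cdr2 efflux of the dye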
# Cdr1 pump inh – Candida Cdr1 efflux pump inhibition; actives 1% (n = 1,700); S. cerevisiae AD/CaCDR1, Nile Red efflux, flow cytometry; inhibition, % at 10 µM; shares compounds with Efflux pump inh;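 active means inhibition above the screen-wide mean plus twice its standard deviation, cut at about 32% in these data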
# The depositor's hits bear a star; i = inactive; . = not tested or not shown. Hits are enriched below; roughly 1.6% of the tested compounds scored in any of these assays.
SMILES,NPR1 activator,V-ATPase pH,Rce1 inh,NSD2 HMT inh,Efflux pump inh,GC-B act,Yeast cmpd fluor,CaMdr1 efflux inh,Cdr2 pump inh,Cdr1 pump inh
O=c1ccnc(SCc2ccccc2Cl)[nH]1,3.7,1.4,.,-1.2,0.0,-1.3,.,.,.,.
Cc1cccc(NC(=O)c2nc[nH]c2C(=O)N[C@H](C)c2ccccc2)c1,-1.1,2.5,.,.,0.9*,-4.0,105.7,0.1,103.8,0.0
O=C1C(Cc2ccccc2)Nc2ncnc(N3CCN(c4ccccc4)CC3)c2N1Cc1ccccc1 (stereo not given),-1.8,1.8,i,.,0.3,-0.9,104.6,-0.1,87.3,-0.1
CCSc1cc(N2CCCC2)nc(-c2ccc(C)cc2)n1,-6.1,1.4,i,1.4,-0.4,-5.9,109.9,-0.1,103.6,0.0
Nc1nc(Nc2ccccc2F)nc(NCc2ccco2)c1[N+](=O)[O-],20.1,0.6,i,1.6,0.1,-7.0,.,.,.,.
Cc1cc(C(=O)OCCCN(C)C2CN(Cc3cn(Cc4ccccc4C(F)(F)F)nn3)S(=O)(=O)C2)no1 (stereo not given),-0.3,.,.,.,.,2.0,.,.,.,.
CCC(NC(=O)c1ccc2c(ccn2Cc2cccc(-c3ccc(C(=O)O)cc3)c2)c1)c1ccccc1 (stereo not given),-8.0,.,.,.,.,-8.9,.,.,.,.
COc1cc2cc(CN(CCc3ccccc3C)C(=S)NCCCN(C)C)c(=O)[nH]c2cc1OC,0.4,3.1,i,6.9,8.9*,0.3,104.7,-0.1,97.5,-0.3
c1ccc(Cn2c(SCC3CCC3)nnc2-c2cccnc2)cc1,-6.9,.,.,-0.8,.,1.8,.,.,.,.
C#CCN(CC=C)Cc1ccc(OC)cc1OC,-0.9,.,.,.,.,3.7,.,.,.,.
CCOc1ccccc1/C=C/c1onc(C)c1S(=O)(=O)N1CCC(C(=O)N(CC)CC)CC1,-4.4,-2.6,i,4.8,0.2*,2.5,105.6,-0.3,108.3,0.0
Cc1ccccc1CSc1nc2c(c(=O)[nH]1)CCC2,-2.1,-9.0,i,-1.1,5.9*,-0.2,109.0,0.1,103.8,0.1
CC(C)C[C@H]1COc2cc(Br)ccc2S(=O)(=O)N1Cc1cn(CCC2OCCCO2)nn1,-1.8,.,.,.,.,6.1,.,.,.,.
CC(C)n1cc(/C=N/NC(=O)COc2cccc3cccnc23)c2ccccc21,2.4,5.1,i,-0.1,3.1*,2.6,111.3,-0.1,116.0,0.1
Cc1ccnc(NC(=O)c2cccc(NC(=O)c3ccccc3F)c2)c1,.,.,.,-1.5,.,.,.,.,.,.
CCOc1ccc(-c2ncncc2-c2ccc(OC)cc2)c(O)c1,-2.3,-2.3,i,5.3,-0.1,4.0,.,.,.,.
CC(C)OC(=O)c1ccc(COC(=O)c2cccc(-c3nnc(-c4ccccc4)o3)c2)cc1,-1.1,-3.1,i,-2.6,7.6*,-0.3,111.5,-0.3,101.5,0.1
CCC1CCCCN1CCCNC(=O)CN1C(=O)COc2ccc(S(=O)(=O)N3CCOCC3)cc21 (stereo not given),6.5,1.9,i,0.3,43.1*,4.3,103.0,-0.3,93.5,0.1
COc1ccc(Nc2nc(N)c(C(=O)c3ccc(F)cc3)s2)cc1,-6.5,0.5,i,1.3,12.3*,-14.0,97.8,0.0,96.0,0.0
COc1ccc(-c2nnc(SCC(=O)c3ccc[nH]3)o2)cc1,-2.7,-1.5,i,-1.3,-0.1,-2.6,.,.,.,.
CC(C)(C)NC(=O)c1nc2nc(-c3ccccc3)cc(C(F)(F)F)n2n1,2.6,0.6,i,-2.8,8.2*,4.4,103.0,0.0,97.7,-0.1
CCN(CC)c1ccc(/C=C/C(=O)c2cccnc2)cc1,0.9,-2.4,.,6.2,69.1*,-5.9,114.8,11.8,101.5,-0.1
CCN(Cc1ccccc1)C(c1ccncc1)c1nnnn1C(C)(C)C (stereo not given),-1.9,-2.2,.,.,0.4*,-6.0,101.7,-0.1,107.2,-0.1
Clc1cccc(CN2CCc3c([nH]c4ccccc34)C2)c1,-5.4,-0.7,.,.,0.5,-1.1,.,.,.,.
O=C(CSc1nc2ccccc2c(=O)n1-c1ccc(F)cc1)Nc1ccc(N2CCOCC2)cc1,-2.6,1.9,i,0.6,-0.1,2.0,.,.,.,.
SMILES,NPR1 activator,V-ATPase pH,Rce1 inh,NSD2 HMT inh,Efflux pump inh,GC-B act,Yeast cmpd fluor,CaMdr1 efflux inh,Cdr2 pump inh,Cdr1 pump inh
COc1ccc(C(=O)N[C@@H]2CC[C@@]34CCCN3C(=O)CCC[C@H]4[C@H]2C)cc1,-2.1,.,.,.,.,2.6,.,.,.,.
COc1ccc2[nH]cc(C(C)c3ccccc3O)c2c1 (stereo not given),-5.9,.,.,.,.,-11.9,.,.,.,.
CCOc1ccc(C(=O)Nc2cccc(-c3cc4ccccc4oc3=O)c2)cc1[N+](=O)[O-],-3.6,-0.8,i,-2.4,1.0*,-0.2,107.2,-0.1,100.7,-0.1
CN1CCN(C(=O)CSc2ccc(C(F)(F)F)cc2[N+](=O)[O-])CC1,-3.5,-0.3,i,-0.4,13.8*,5.9,108.3,-0.3,120.1,0.0
CC(Nc1nc(-c2ccccc2)nc2ccccc12)c1ccccc1 (stereo not given),5.2,1.9,i,.,1.9*,-1.8,100.0,-0.1,106.3,-0.1
CCn1c(SCC(=O)Nc2ccc(C(N)=O)cc2)nc2sc(C)c(C)c2c1=O,-3.8,.,.,-0.7,.,2.5,.,.,.,.
CC1Cc2cc(S(=O)(=O)NCc3ccccc3)ccc2N1C(=O)C1CC1 (stereo not given),4.5,-3.8,i,-10.3,0.0,4.9,.,.,.,.
Oc1ccc(-c2nc3ncccn3c2Nc2ccc3c(c2)OCCO3)cc1,30.6,-0.8,i,.,0.0,21.7,.,.,.,.
c1ccc(-c2nn3nnnc3c3ccccc23)cc1,-5.3,-0.4,i,-4.2,0.0,-4.4,.,.,.,.
COc1ccc(S(=O)(=O)N2CCC(c3nc4ccccc4o3)CC2)c(OC)c1,-3.9,.,.,-1.7,.,-9.2,.,.,.,.
Oc1ccc(N=Nc2c(O)ccc3ccccc23)cc1,-5.9,-3.8,i,.,0.8*,-7.5,144.9,-0.2,204.3*,0.1
Cn1c(CN2CCCC2)c(C#N)c2ccccc21,-0.9,-4.5,i,-0.9,0.0,-2.4,.,.,.,.
